These results are taken from PubChem BioAssay.

Active and inactive are the calls of the source.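 The calls were made as follows: active = compounds killing one labelled cell type while sparing the other, by normalised counts and ratio limits, not self-fluorescent; inactive = the rest.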

A short description of the assay: differential killing of epithelial or mesenchymal cells, primary screen, imaging, PC-3E GFP, TEM4-18 mCherry, co-culture (AID 1345086).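 Also: normalised mesenchymal count divided by normalised epithelial count so high means epithelial killing; cells exposed to compound for 72 h before imaging.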 The conditions noted are these: imaging cell counts, at 1 µM, actives lie on both sides, counts scaled to control wells, 1 = unselective.
With `CCC1OC(=O)[C@H](C)C(=O)[C@H](C)[C@@H](OC2O[C@H](C)C[C@H](N(C)C)[C@H]2O)[C@](C)(OC)C[C@@H](C)C(=O)[C@H](C)[C@H]2N(CCCCn3cnc(-c4cccnc4)c3)C(=O)O[C@@]12C` (stereo not given in full), the red/green cell ratio (normalised) is 1.16 (inactive).
Take `COC(=O)[C@H](Cc1ccccc1)NC(=O)/C(=C1\OC(=O)C(c2ccccc2)=C1O)c1ccccc1`: the red/green cell ratio (normalised) was 0.97 (inactive).
As to `O=C1CC(c2ccc(O)cc2)Oc2ccccc21` (stereo not given), the red/green cell ratio (normalised) was 1.07 (inactive).
Then `C[C@H]1C(=O)CCC2[C@]3(C)CC[C@@]4(C)C5CC(C)(C)CC[C@]5(C)CC[C@]4(C)C3CC[C@@]21C` (stereo not given in full), with 1.06 (inactive); and `C[C@@H]1OC(O[C@H]2[C@H](O)[C@@H](O)[C@H](OC[C@H]3O[C@@H](OC(=O)[C@]45CCC(C)(C)CC4C4=CCC6[C@@]7(C)CC[C@H](OC8OC[C@H](O)[C@H](O)[C@H]8OC8O[C@@H](C)[C@H](O)[C@@H](O)[C@H]8O)[C@@](C)(CO)C7CC[C@@]6(C)[C@]4(C)CC5)[C@H](O)[C@@H](O)[C@@H]3O)O[C@@H]2CO)[C@H](O)[C@H](O)[C@H]1O` (stereo not given in full), with 0.98 (inactive).
Then `C[C@]12CCc3occc3C1CC[C@@]13C[C@@H](CCC12)[C@@](O)(CO)C3` (stereo not given in full), with 1.12 (inactive); and `CC(C)CCCC(C)[C@H]1CCC2C3C(=O)C=C4C[C@@H](O)CC[C@]4(C)C3CC[C@@]21C` (stereo not given in full), with 0.98 (inactive); and `NC(CSSCC(N)C(=O)O)C(=O)O` (stereo not given), with 0.92 (inactive).
As to `COc1ccc(-c2coc3cc(OC)ccc3c2=O)cc1`, the red/green cell ratio (normalised) was 0.82 (inactive).
As to `O=c1c(O)c(-c2ccccc2)oc2ccc3occc3c12`, the red/green cell ratio (normalised) is 0.81 (inactive).
With `CO/N=C(/C(=O)NC1C(=O)N2C(C(=O)O)=C(C[N+]3(C)CCCC3)CSC12)c1csc(N)n1` (stereo not given) the figure was 1.01 (inactive).
On to `CC1=C2[C@H](C=C3CCC[C@@H](C)[C@]3(C)[C@@H]2O)OC1=O`, for which the red/green cell ratio (normalised) is 0.84 (inactive).
Turning to `CCN(Cc1cccc(S(=O)(=O)O)c1)c1cccc(C(=C2C=CC(=[N+](CC)Cc3cccc(S(=O)(=O)O)c3)C=C2)c2ccc(O)cc2S(=O)(=O)[O-])c1`, the red/green cell ratio (normalised) is 0.88 (inactive).
Take `Cc1c(O)c(O)cc2oc3cc(O)cc(O)c3c(=O)c12`: the red/green cell ratio (normalised) is 1.06 (inactive).
With `CC(CC(=O)N1C(=S)SC[C@@H]1c1ccccc1)N1C(=S)SC[C@@H]1c1ccccc1` (stereo not given in full) the figure was 0.88 (inactive); with `COC(=O)[C@@]12Oc3ccc(-c4ccc5c(c4O)C(O)=C4C(=O)C[C@H](C)[C@H](O)[C@]4(C(=O)OC)O5)c(O)c3C(O)=C1C(=O)C[C@H](C)[C@@H]2O`, 1.15 (inactive); with `CCC(C)[C@H]1O[C@]2(CC[C@@H]1C)C[C@@H]1C[C@@H](C/C=C(\C)[C@@H](OC3C[C@H](OC)C(O[C@H]4C[C@H](OC)[C@@H](O)[C@H](C)O4)[C@H](C)O3)[C@@H](C)/C=C/C=C3\COC4[C@H](O)C(C)=C[C@@H](C(=O)O1)[C@]34O)O2` (stereo not given in full), 0.84 (inactive).
Regarding `COc1cc(/C=C/C(=O)O)cc(OC)c1O`, the red/green cell ratio (normalised) was 1.1 (inactive).
Turning to `O=C(O)CNc1ccc(Cl)cc1[N+](=O)[O-]`, the red/green cell ratio (normalised) was 1.05 (inactive).
Then `C=C[C@@](C)(O)CCC1C(=C)C[C@H](OC(C)=O)C2C(C)(C)CCCC12C` (stereo not given in full), with 1.05 (inactive); and `C[C@@H]1C(=O)NC(Cc2ccccc2)C(=O)N2CCCC[C@H]2C(=O)O[C@H]([C@@H](C)CCCC[C@@H](C)O)C[C@H]1O` (stereo not given in full), with 0.9 (inactive); and `COC(=O)/C(=C1\OC(=O)C(c2ccccc2)=C1O)c1ccccc1`, with 1.05 (inactive).
Take `Clc1ccc(Br)cc1/C=C/C1CCCNC1` (stereo not given): the red/green cell ratio (normalised) is 0.95 (inactive).
Take `CC1(C)CC[C@]2(C(=O)O)CC[C@]3(C)C(=CCC4[C@@]5(C)CC[C@H](O)[C@@](C)(CO)C5CC[C@]43C)C2C1` (stereo not given in full): the red/green cell ratio (normalised) was 0.94 (inactive).
As to `C=C1C(=O)OC(C(=O)O)C1(O)CCCCCCCCC` (stereo not given), the red/green cell ratio (normalised) was 0.96 (inactive).
Then `Cc1ccc(S[C@H]2OC3COC(c4ccccc4)OC3[C@@H]3OC(=O)N[C@H]23)cc1` (stereo not given in full), with 1.55 (inactive); and `O=C(Cc1ccccc1)NCC1O[C@@H](OC2C(NC(=O)Cc3ccccc3)C[C@@H](NC(=O)Cc3ccccc3)[C@H](OC3OC(COS(=O)(=O)O)[C@@H](OS(=O)(=O)O)[C@H](NC(=O)Cc4ccccc4)[C@H]3OS(=O)(=O)O)[C@H]2OS(=O)(=O)O)[C@H](OS(=O)(=O)O)[C@@H](OS(=O)(=O)O)C1OS(=O)(=O)O` (stereo not given in full), with 1.14 (inactive).
Consider `CC(C)[C@H]1COC(=O)N1C(=O)CC(C)N1C(=S)OC[C@H]1c1ccccc1` (stereo not given in full), for which the red/green cell ratio (normalised) is 1.05 (inactive).
On to `C=CCOC(=O)N1C(=O)O[C@H]2C(OC(C)=O)C(COC(C)=O)O[C@H](Sc3ccc(C)cc3)[C@H]21` (stereo not given in full), for which the red/green cell ratio (normalised) is 0.89 (inactive).
For the molecule `C=C1[C@@H](C)C2[C@H](Cc3c[nH]c4ccccc34)NC(=O)[C@]23C(=O)/C=C/[C@H](O)C(=O)/C(C)=C/[C@@H](C)C/C=C/[C@H]3[C@@H]1O` (stereo not given in full), the red/green cell ratio (normalised) is 1.13 (inactive).
Regarding `COc1ccc2oc(-c3ccccc3)c(OC)c(=O)c2c1`, the red/green cell ratio (normalised) was 0.79 (inactive).
Turning to `COC(=O)C[C@@H]1C2(C)C(=O)[C@@H](CC3C2CC[C@]2(C)C3CC(=O)O[C@H]2c2ccoc2)[C@H](OC(C)=O)C1(C)C` (stereo not given in full), the red/green cell ratio (normalised) is 0.92 (inactive).
For the molecule `CCCc1ccc(C(=O)O)nc1`, the red/green cell ratio (normalised) was 0.84 (inactive).
`CCCCC/C=C/C1=C(CO)[C@H](O)[C@H]2O[C@H]2[C@@H]1O`: the red/green cell ratio (normalised) was 1 (inactive).
`C[C@]12C=CC(=O)NC1CCC1C2CC[C@@]2(C)C1CC[C@@H]2C(=O)Nc1cc(C(F)(F)F)ccc1C(F)(F)F` (stereo not given in full): the red/green cell ratio (normalised) is 0.83 (inactive).
Consider `C/C=C/C1=CC(=O)[C@H](O)[C@H]1O`, for which the red/green cell ratio (normalised) was 1.04 (inactive).
Take `COc1cc(OC)c2c(c1C)C(C)(O)COC2=O` (stereo not given): the red/green cell ratio (normalised) is 0.9 (inactive).
In the case of `Nc1ccc(Oc2ccccc2)cc1`, the red/green cell ratio (normalised) is 0.95 (inactive).
As to `NCC1O[C@@H](OC2C(N)C[C@@H](N)C(OC3OC(CO)[C@@H](O)C(N)[C@H]3O)[C@H]2O)C(O)[C@@H](O)C1O` (stereo not given in full), the red/green cell ratio (normalised) was 1.1 (inactive).
Consider `Nc1nc(Cl)nc2c1ncn2C1O[C@H](CO)[C@@H](O)[C@@H]1F` (stereo not given in full), for which the red/green cell ratio (normalised) was 1.78 (inactive).
